ROMK mod: human ROMK K+ channel modulation, primary screen; P48048; Tet-inducible ROMK, thallium flux fluorescence; actives lie on both sides; B-score at 10 µM; hit rate 2% among 130,000;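 active = signal ratio slope over the read window, or its plate-corrected B-score, at least 3 SD from the plate mean, either direction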;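 note: B-score of the F/F0 ratio slope over 7 to 12 s after thallium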
Target sequence (P48048 whole entry, looked up): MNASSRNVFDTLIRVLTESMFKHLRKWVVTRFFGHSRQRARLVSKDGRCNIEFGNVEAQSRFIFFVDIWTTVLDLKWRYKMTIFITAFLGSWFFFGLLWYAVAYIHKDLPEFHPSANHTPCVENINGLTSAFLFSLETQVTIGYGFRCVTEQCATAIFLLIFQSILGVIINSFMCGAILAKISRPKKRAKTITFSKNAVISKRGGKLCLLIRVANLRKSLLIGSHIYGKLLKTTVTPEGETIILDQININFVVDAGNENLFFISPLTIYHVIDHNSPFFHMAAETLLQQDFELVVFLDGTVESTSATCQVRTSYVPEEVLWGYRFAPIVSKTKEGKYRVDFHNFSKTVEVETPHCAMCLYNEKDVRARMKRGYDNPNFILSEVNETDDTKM
WT yeast gro inh: growth inhibition of WT yeast, mitochondrial fusion screen. mitochondrial fusion phenotypic screen, WT strain. inhibition, % at 10 µM. hit rate 2.1% among 190,000. AID 1362; in the data active = inhibition above about 58%; tested in S. cerevisiae
Arbovirus anti: blocks arbovirus infection; arbovirus infection cell-based antiviral screen; inhibition, % at 10 µM; hit rate 0.37% among 200,000; AID 1251; in the data active = inhibition above about 30%
PERK inhibitor: human PERK inhibition, primary cell-based screen. Q9NZJ5. CHO PERK-DD fusion, SEAP luminescence translation reporter. inhibition, % at 5.6 µM. hit rate 0.17% among 220,000;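 active = inhibition above the mean inhibition of all tested compounds plus 3 SD, set separately per screening campaign, cut at about 2.9% in these data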;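 note: PERK kinase domain activated by AP20187 dimerizer at 100 nM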
A number is an active result; - = inactive; . = not tested or not shown. This is a sample that favours compounds with a hit; in the whole collection about 3.3% have one here.

SMILES | ROMK mod | WT yeast gro inh | Arbovirus anti | PERK inhibitor
O=C(Nc1nc2ccccc2n1CCOc1ccc(Cl)cc1)c1ccco1 | . | 70 | - | -
O=C(NCCN1CCOCC1)c1ccc2c(c1)N(Cc1cccc(F)c1)C(=O)c1ccccc1S2 | - | - | - | -
Cc1[nH]n(C2=NCCS2)c(=O)c1N=Nc1cccc(C(F)(F)F)c1 | - | 84.2 | - | -
O=C(OC1CCN(c2ncc(C(F)(F)F)cc2Cl)CC1)c1ccccc1 | . | 64 | - | -
O=c1cnnc(N/N=C/c2cccs2)[nH]1 | - | . | . | 4.0
CC(C)SCc1cc(N2CCCC2)nc(-c2ccccc2)n1 | - | 58 | - | -
Nc1c(-c2ccccc2)c(CSc2nc3ccccc3[nH]2)nn1-c1ccc(Cl)cc1 | - | 72 | - | -
OC(COCc1cccs1)CN1CCN(c2cccc(C(F)(F)F)c2)CC1 (centres undefined) | . | - | - | -
COc1ccccc1N(CC(O)COc1ccc(C)cc1)S(=O)(=O)c1ccccc1 (centres undefined) | . | - | - | -
Cc1cccc(CN2CCN(C(=O)c3ccccc3F)CC2)c1 | 6.2 | - | - | -
Cc1cccc(OCCn2c(NC(=O)c3ccco3)nc3ccccc32)c1 | . | 73 | - | -
Cn1ccnc1SCC(=O)Nc1ccc(Cl)cn1 | - | - | - | -
N#C/C(=C\c1ccc(N2CCOCC2)o1)c1nc2ccccc2[nH]1 | . | - | - | -
COCCCNC(=O)CS(=O)(=O)Cc1nc(-c2cccc(OC)c2)oc1C | - | 74.8 | - | -
COc1ccccc1N(CC(O)COc1c(C)cc(C)cc1C)S(=O)(=O)c1ccccc1 (centres undefined) | - | 61.3 | - | -
O=C(Nc1ccc(S(=O)(=O)Nc2ncccn2)cc1)c1ccc2ncsc2c1 | . | . | . | 2.9
O=C(Nc1ccccc1)N1CCSc2cc(Cl)ccc21 | . | - | - | 3.1
Cc1cccc2nc(-c3ccccc3)nc(N[C@@H](CO)c3ccccc3)c12 | - | 66 | - | -
OC1(c2cccc(C(F)(F)F)c2)CCN(c2ncnc3c2[nH]c2ccccc23)CC1 | - | 84.8 | - | -
O=C(Cc1ccc([N+](=O)[O-])cc1)N1CCCCCC1 | - | - | - | -
O=C(Nc1cccc(Cl)c1)N1CCSc2cc(Cl)ccc21 | . | - | - | -
CN(C)S(=O)(=O)c1ccc(Cl)c(NC(=O)COC(=O)c2ccc(O)cc2)c1 | - | - | - | -
COC(=O)C(Cc1ccc(OC(=O)c2ccc(C)cc2)cc1)N1Cc2ccccc2C1=O (centres undefined) | . | - | - | -
COc1cc(CNCCCCO)ccc1OCc1ccccc1F | - | - | - | -
CN1CCN(C(=O)C2=C[C@@H](c3csc4ccccc34)C[C@@H](OCc3ccc(CO)cc3)O2)CC1 | . | - | - | -
SMILES | ROMK mod | WT yeast gro inh | Arbovirus anti | PERK inhibitor
CCOC(=O)Cc1csc(N/N=C/c2ccc(C(F)(F)F)cc2)n1 | . | - | - | -
O=C(C1CCCN(S(=O)(=O)c2cccc3nsnc23)C1)N1CC=C(c2ccccc2)CC1 (centres undefined) | -4.34 | - | - | -
COc1ccccc1N1CCN(c2ncc(C(=O)N3CCN(c4cccc(Cl)c4)CC3)c3ccccc23)CC1 | - | 59 | - | -
CCOc1cc(-c2nc(C)c(C(C)=O)n2O)ccc1OCC(=O)Nc1cccc(C)c1 | - | 62 | - | -
CN(C)CC(O)COC(c1ccccc1)c1ccccc1 (centres undefined) | - | - | - | -
CCC(C)(C)NC(=O)C(c1ccc(C)cc1)N(Cc1cccs1)C(=O)c1ccc2c(c1)OCCO2 (centres undefined) | - | 74 | - | -
CCOC(=O)c1c(-c2ccc(C)o2)csc1NC(=S)NC(=O)c1ccccc1Br | . | - | 46.7 | -
CC(C)c1cc(C(N)=O)c(NC(=O)c2cccc(COc3ccc(Cl)cc3)c2)s1 | - | 65 | - | -
CCCCCc1c(O)nc(SCC(=O)O)[nH]c1=O | - | . | . | -
COc1cc(NC(=O)Cn2ccsc2=N)cc(OC)c1 | . | . | . | -
O=C(COC(=O)c1ccc([N+](=O)[O-])s1)Nc1ccccc1 | - | 70 | - | -
CCCCc1ccc(/C=C2\C(=O)c3ccccc3C(O)=C2C(=O)OCC)cc1 | . | 72 | - | -
CC(C)(C)c1ccc(/C=N/NC(=S)NCc2ccccc2)cc1 | - | - | - | -
O=[N+]([O-])c1ccc(S(=O)(=O)CC(CN2CCOCC2)N2CCOCC2)cc1 (centres undefined) | - | - | - | -
CSc1cccc(NC(=O)C(C)NS(=O)(=O)c2ccc(F)cc2)c1 (centres undefined) | - | - | - | -
Cc1ccc2nc(-c3ccc(NC(=S)NC4CC(C)(C)NC(C)(C)C4)cc3)sc2c1 | - | 60 | - | -
C/C(CC(=O)Nc1cccc(Cl)c1Cl)=N\NC(=O)c1ccccc1Br | - | - | - | -
S=c1[nH]nc(-c2ccc3ccccc3n2)n1-c1cc(Cl)cc(Cl)c1 | - | 60 | - | -
OCC1(CCOc2ccccc2)CCN(CC2=Cc3cc(Cl)ccc3OC2)CC1 | - | 90 | - | -
Cc1ccc(N2C(=S)N=C(Nc3ccccc3C)C23CCOC(C)(C)C3)cc1 (centres undefined) | . | - | - | -
COC(=O)c1ccc(OCC(=O)c2cccc(OC)c2)cc1 | - | - | - | -
CC(=O)Nc1ccc(SCC(=O)N(CCC#N)c2cc(C)cc(C)c2)cc1 | - | - | 49 | -
O=c1cc(N2CCCCC2)c(-c2ccccc2)nn1Cc1ccc(F)cc1 | - | 83 | - | -
O=C(c1cc(-c2cccnc2)nc2ccc(Br)cc12)N1CCN(c2ncccn2)CC1 | . | - | - | -
O=c1[nH]c2ccc(Cl)cc2c(-c2ccccc2)c1N1CCN(c2ccccn2)CC1 | - | - | - | -
SMILES | ROMK mod | WT yeast gro inh | Arbovirus anti | PERK inhibitor
Cc1cc(=O)n2c(n1)SCOC2 | . | . | . | -
O=C(NCc1nnc(SCC(=O)N2CCC(Cc3ccccc3)CC2)o1)c1ccccc1F | . | - | - | -
O=C(COC(=O)c1ccccc1Cl)NC(=O)NCc1ccccc1 | - | - | - | -
Cc1cccc(C)c1Nc1nc2ccccc2o1 | . | - | 46 | -
COc1ccc(-c2nnc(SCc3nc4ccccc4c(=O)[nH]3)o2)cc1 | . | . | . | -
Oc1ccc(/C=N/N2CCN(C3c4ccccc4-c4ccccc43)CC2)c(O)c1 | - | 98 | - | -
COc1cc(/C=C2\SC(=O)N(c3ccc(Cl)cc3)C2=O)cc([N+](=O)[O-])c1O | - | - | 57 | -
FC(F)(F)c1cc(-c2ccco2)nc(NCc2cccs2)n1 | - | - | - | -
O=C1c2sc3nc4c(c(=O)n3c2C(=O)N1c1ccccc1)CCC4 | - | - | - | -
COc1ccc(-c2nc(CCNS(=O)(=O)c3ccc4c(c3)OCCO4)cs2)cc1 | . | - | - | -
Cc1c(Nc2cc(N3CCOCC3)c3nonc3c2[N+](=O)[O-])c(=O)n(-c2ccccc2)n1C | - | - | - | -
Cn1nc2c3ccccc3n(Cc3ccccc3)c2nc1=S | - | . | . | -
CSc1ccc(/C=N/NC(=O)CNc2ccc3ccccc3c2)cc1 | - | 65 | - | -
O=C(N=Nc1c(O)n(Cc2ccccc2)c2ccccc12)c1cc2ccccc2cc1O | . | 70 | - | -
COc1ccc(N/C=C/C(=C(C#N)C#N)N(C)C)cc1 | . | - | - | -
